# Reference: PubChem BioAssay (NCATS)
# Records with an inconclusive call do not appear. Values without a mark were called inactive. Activity calls are given as the source filed them. Calls follow the shape of the dose curve; as a rule, active = well fitted cell-killing curve with a large enough effect; inconclusive = small, poorly fitted or top-dose-only effect; inactive = no such curve, though single readings can be large or run the other way.
# Assay: qHTS of pediatric cancer cell lines to identify multiple opportunities for drug repurposing: Primary screen for Rh30 cells (AID 1347107); also: nearly all actives have a fitted effect of over 75% in size
# Conditions: Rh30 rhabdomyosarcoma viability, CellTiter-Glo luminescence, 48 h; series mostly up to 46 µM; activity change, negative = cytotoxic: at the top concentration
# Description: Drug repurposing or repositioning has been offered as a strategy for drug development in oncology programs. This approach has special potential for childhood cancers and other rare or orphan diseases, where the expected return on new drug development has been a disincentive to pharmaceuticals.
# In this project we exploit the poly-pharmacology of drugs to discover new indications via phenotypic screening of a panel of 19 well-characterized cell lines derived from solid tumors seen in children and adolescents. The goal is to identify approved drugs with previously unrecognized anticancer properties that has the potential to reveal new mechanisms and biological processes involved in carcinogenesis or drug resistance. We employed a titration-based paradigm (quantitative high-throughput screening or qHTS), where all compounds were tested at multiple concentrations for their effect on cell viability. Concentration-response curves (CRCs) were derived directly from the primary screen, and both potency and efficacy values were used to identify compounds with robust bioactivity profiles. We screened the NIH Chemical Genomics Center (NCGC) Pharmaceutical Collection (NPC) and Mechanism Interrogation Plate (MIPE) small molecule collections of approved and investigational compounds against these cell lines; and measured metabolically active cells after 48 hours of compound treatment as a proxy for cell viability.
# Assay Submitter: Nathalia J. Martinez, National Center for Advancing Translational Sciences, National Institutes of Health, Rockville, MD, USA; email: natalia.martinez@nih.gov
# [1] Shen, M et al. Quantitative high-throughput phenotypic screening of pediatric cancer cell lines identifies multiple opportunities for drug repurposing. Oncotarget 2017 Dec 19;9(4):4758-4772. PMID 29435139.
# The cells were obtained from University of North Carolina (UNC), Pediatric Preclinical Testing Program (PPT), and Coriell Institute (CI).
# qHTS cell viability assay:
# Cells were assayed in growth media at a density of 500-1,000 cells/well. Five microliters of cells were dispensed into 1,536-well, white, solid-bottom, TC-treated plates (Greiner Bio One) using a multidrop dispenser and incubated at 37 degrees C, 5% CO2, under a humidified atmosphere for 5 hours. Twenty-three nanoliters of compounds and controls (neutral control DMSO or positive control bortezomib at final concentration of 2.3 µM) were subsequently transferred by Kalypsys pintool. For primary screens, the MIPE collection was tested at 11-point dilutions (final concentrations range from 0.78 nM to 46 µM) and the NPC collection at 8-point dilutions (final concentrations range from 0.59 nM to 46 µM). Compounds tested in follow-up screens were assayed at 11-point dilutions. Cells were incubated for 48 hours, followed by addition of 3 µL of CellTiter-Glo (Promega). After a 15 min incubation at room temperature, samples were analyzed for luminescence intensity using a ViewLux High-throughput CCD imager equipped with clear filters.
# % is scaled to controls: 0 for no effect and ±100 for the full control effect; potency is read from the fitted curve at half-maximal effect.
SMILES,"activity change, negative = cytotoxic",Potency
O=C(O)[C@H](Cc1c[nH]c2ccccc12)N1C(=O)c2ccccc2C1=O,11.8% [at 92.7 µM],
Cc1coc2c1C(=O)C(=O)c1c-2ccc2c1CCCC2(C)C,-3.51%,
COc1c(N2C[C@@H]3CCCN[C@H]3C2)c(F)cc2c(=O)c(C(=O)O)cn(C3CC3)c12,21.2%,
C1=CCOCc2cc(ccc2OCCN2CCCC2)Nc2nccc(n2)-c2cccc(c2)OCC1,,14.8 µM (active)
CC(C)c1cc(-c2n[nH]c(=O)n2-c2ccc3c(ccn3C)c2)c(O)cc1O,-26%,
C=CC(=O)Nc1cccc(Oc2nc(Nc3ccc(N4CCN(C)CC4)cc3OC)ncc2Cl)c1,,23.5 µM (active)
Cc1[nH]nc2ccc(-c3cncc(OC[C@@H](N)Cc4ccccc4)c3)cc12,-28.2%,
COc1ccc(-c2cc3c(C)nc(N)nc3n(C3CCC(OCCO)CC3)c2=O)cn1 (stereo not given),,4.18 µM (active)
CC=CC1=C(C(=O)O)N2C(=O)[C@H](NC(=O)[C@H](N)c3ccc(O)cc3)[C@@H]2SC1,22%,
COc1ccc(CC2c3cc(OC)c(OC)cc3CC[N+]2(C)CCC(=O)OCCCCCOC(=O)CC[N+]2(C)CCc3cc(OC)c(OC)cc3C2Cc2ccc(OC)c(OC)c2)cc1OC (stereo not given),18.3% [at 9.22 µM],
O=C(O)Cn1nnc(-c2cc(N3CCC(Oc4cc(F)ccc4Br)CC3)no2)n1,32.5%,
CNc1nccc(-c2cccnc2Oc2cc(C(=O)Nc3cccc(C(F)(F)F)c3)ccc2C)n1,-13.2%,
O=C(NCCS(=O)(=O)c1ccc(C(F)(F)F)cn1)c1ccc(Cl)cc1,-2.32%,
CN1CCN(c2cc(C(=O)Nc3ccc4c(c3)-c3c(c(C(N)=O)nn3-c3ccc(F)cc3)CC4)c(Cl)cn2)CC1,,16.6 µM (active)
c1cc(-c2cnn3cc(-c4ccc(OCCN5CCCCC5)cc4)cnc23)ccn1,,18.7 µM (active)
COc1ccc(-n2nc(C(N)=O)c3c2C(=O)N(c2ccc(N4CCCCC4=O)cc2)CC3)cc1,32.4%,
Cc1cc(Nc2cc(N3CCN(C)CC3)nc(Sc3ccc(NC(=O)C4CC4)cc3)n2)n[nH]1,,18.7 µM (active)
C=C1C(=CC=C2CCC[C@]3(C)[C@@H]([C@H](C)C=C[C@H](C)C(C)C)CC[C@@H]23)C[C@@H](O)C[C@@H]1O,,3.72 µM (active)
O=C(CCCCCCNC(=O)c1cnc(N(c2ccccc2)c2ccccc2)nc1)NO,,14.8 µM (active)
COc1cc(OC2CCN(C)CC2)ccc1Nc1ncc2c(n1)n(C1CCCC1)c(=O)n2C,,20.9 µM (active)

SMILES,"activity change, negative = cytotoxic",Potency
COc1cccc(-c2ccc(NC(=O)C3=C(C(=O)O)CCC3)c(F)c2)c1,-25.7%,
NC(=O)Nc1cc(-c2cccc(F)c2)sc1C(=O)N[C@H]1CCCNC1,,0.833 µM (active)
COc1ccc(CC2SC(=O)NC2=O)cc1C(=O)NCc1ccc(C(F)(F)F)cc1 (stereo not given),0.937%,
COc1cc(C)c(Sc2cnc(NC(=O)c3ccc(CNC(C)C(C)C)cc3)s2)cc1C(=O)N1CCN(C(C)=O)CC1 (stereo not given),,8.33 µM (active)
Clc1cccc(-c2nnnn2Cc2cccnc2)c1Cl,6.95%,
O=C(CCCCCCC(=O)Nc1ccc([C@H]2O[C@@H](CSc3nc(-c4ccccc4)c(-c4ccccc4)o3)C[C@@H](c3ccc(CO)cc3)O2)cc1)NO,,14.8 µM (active)
COc1ccc(C(=O)CC2(O)C(=O)Nc3c(Cl)ccc(Cl)c32)cc1 (stereo not given),-1.16%,
O=C(c1ccc(Nc2nccc(-c3cc4ccccc4s3)n2)cc1)N1CCC(N2CCCC2)CC1,,23.5 µM (active)
CN1CC[C@@H](c2c(O)cc(O)c3c(=O)cc(-c4ccccc4Cl)oc23)[C@@H](O)C1,-9.42%,
CC[C@H]1CN2CCc3cc(OC)c(OC)cc3[C@H]2C[C@@H]1C[C@@H]1NCCc2cc(OC)c(OC)cc21,-7.21%,
Nc1ccc(S(=O)(=O)Nc2ncccn2)cc1,33.5%,
Cc1ccc(S(=O)(=O)Nc2cc(Cl)ccc2C(=O)Nc2nc(-c3ccccc3)cs2)cc1,-21.6%,
CC(C)c1nn(-c2c(Cl)cccc2Cl)c2nc(Cc3ccc(OCCO)cc3)[nH]c(=O)c12,5.7%,
Fc1cc(-c2cccc3ncc(-c4cnn(C5CCNCC5)c4)nc23)cc(F)c1CN1CCOCC1,,23.5 µM (active)
CCC(=C(c1ccccc1)c1ccc(OCCN(C)C)cc1)c1ccccc1,-9.27%,
CN(C)CC=CC(=O)Nc1cc2c(Nc3ccc(F)c(Cl)c3)ncnc2cc1O[C@H]1CCOC1,,14.8 µM (active)
COc1ccc(C=Cc2cc(OC)c(OC)c(OC)c2)cc1O,-2.09%,
CC=C1NC(=O)[C@H]2CSSCCC=C[C@H](CC(=O)N[C@H](C(C)C)C(=O)N2)OC(=O)[C@H](C(C)C)NC1=O,,0.0296 µM (active)
CCN1CCN(CC(=O)Nc2ccc(-c3cccc4c(=O)cc(N5CCOCC5)oc34)c3sc4ccccc4c23)CC1,,10.5 µM (active)
CC1=C(CO)C(=O)O[C@@H]([C@@H](C)[C@H]2CC[C@H]3[C@@H]4C[C@H]5O[C@]56[C@@H](O)C=CC(=O)[C@]6(C)[C@@H]4CC[C@]23C)C1,,2.35 µM (active)
